# Bioassay records from PubChem.
# The list is not random: actives were taken first. Their share in the collection is about 3.7%.
# BoNT-A LC inh2: inhibitors of Botulinum neurotoxin A light chain protease; multiplex microsphere protease substrate cleavage, flow cytometry; inhibition, % at 10 µM; 360,000 tested, 0.17% active; note: plate controls were buffer without enzyme for full effect and enzyme alone for no effect
# BJeLR viability: BJeLR cell viability loss. inhibition, % (concentration not given with the values). 300,000 tested, 0.17% active. AID 1554. BJeLR (HRASV12) viability, CellTiter-Glo ATP luminescence, 48 h; in the data active = inhibition above about 50%; inconclusive = no clear call, values can overlap the other calls
# Vc quorum ag: induces V. cholerae light production without autoinducers; V. cholerae BH1578 lux reporter, luminescence, 6 h; activation, % at 18.7 µM; 350,000 tested, 0.16% active; AID 588436; in the data active = activation mostly above about 9.7%, no sharp cut-off; inconclusive = no clear call, values can overlap the other calls; inactive = mostly below about 3.7%
# Anthrax LF inh2: inhibitors of Bacillus anthracis lethal factor protease | P15917 | multiplex microsphere protease cleavage assay, LF | inhibition, % at 10 µM | 360,000 tested, 0.12% active | AID 588501; note: plate controls were buffer without enzyme for full effect and enzyme alone for no effect
# BoNT-F LC inh: blocks Botulinum neurotoxin F light chain protease. Multiplex microsphere protease cleavage assay, flow cytometry. inhibition, % at 10 µM. 360,000 tested, 0.22% active; in the data active = inhibition above about 35%, passing the limit was not always enough; inconclusive = no clear call, values can overlap the other calls; note: plate controls were buffer without enzyme for full effect and enzyme alone for no effect
# Autofluor counter: flagged as autofluorescent in microsphere protease counterscreen; compound autofluorescence counterscreen, microsphere flow cytometry; active compounds read high; fluorescence intensity (no concentration beside the values); 360,000 tested, 3.1% active; AID 624483; in the data active = fluorescence intensity above about 16000; inconclusive = no clear call, values can overlap the other calls
# Numbers without * were called inactive; i = inactive; u = inconclusive; x = not tested or not shown; + = active, no number. Cut-off read from the data, not from the text of the source, unless noted: active = inhibition above about 30%; inconclusive = no clear call, values can overlap the other calls; inactive = below that.
SMILES,BoNT-A LC inh2,BJeLR viability,Vc quorum ag,Anthrax LF inh2,BoNT-F LC inh,Autofluor counter
Cc1cc(C)nc(N2CCC(C(=O)NCCc3ccc(Cl)cc3)CC2)n1,0.0,4.1,-0.9,4.3,-4.5,3478
CCCC1=C(C(=O)OCC)C2(C(=O)Nc3ccc(C)cc32)C(C#N)=C(N)O1 (stereo not given),u,1.1,i,2.4,0.8,20310*
CC(C)NC(=O)CSCc1c(F)cccc1Cl,-1.6,-3.0,i,-1.3,-3.4,16724*
O=C(C1CCCCN1S(=O)(=O)c1ccccc1)N1CCCCC1 (stereo not given),-0.6,8.7,-0.4,-3.0,-8.1,11082
Cc1cc(C)cc(-n2nnnc2-c2cn(C)nc2C(F)(F)F)c1,0.4,-0.1,i,1.6,-4.8,3287
CCOC(=O)[C@]12CCCC=C1N(Cc1ccco1)C(=O)[C@H](CC(=O)NCc1cccc(C(F)(F)F)c1)C2,-0.4,x,x,-11.9,-5.5,4580
CC1CCCC(NC(=O)CSc2nnc(-c3cccnc3)o2)C1C (stereo not given),0.6,x,-0.5,-4.5,0.1,5162
Cc1ccc(-c2nc(S(=O)(=O)c3ccc(C)cc3)c(SCC(N)=O)o2)cc1,-34.3,-12.1,-0.2,-5.3,-65.5,16360*
COc1cccc(CN2CCC(C)(Oc3cccc(Cl)c3)C2)c1OC (stereo not given),0.1,x,-0.8,-7.1,2.0,3580
O=C(N/N=C\c1c(O)ccc2ccccc12)c1cncc(Br)c1,41.6*,13.4,28.4,8.0,25.9,3289
CC(C)c1[nH]c(=O)c(C#N)c2c1COC(C)(C)C2,-3.6,-1.9,1.0,-0.7,-3.3,21618*
O=C(NC1CCCc2ccccc21)C1CCN(c2nnc(-n3cccc3)s2)CC1 (stereo not given),-0.5,-3.1,-0.2,-5.4,3.2,5338
COc1ccc(/C=N/NC(=O)CSCC(=O)Nc2ccccc2)cc1OC,u,-3.5,1.8,-13.5,11.7,19130*
COc1ccc(Nc2cc(C(=O)NCCCN3CCOCC3)c3ccccc3n2)cc1,-2.2,-1.9,-0.2,-3.1,-2.8,6335
CN(C)c1oc(-c2ccccc2)nc1C#N,0.0,-10.4,i,-4.4,1.1,22791*
O=C(NN=C1CCN(Cc2ccccc2)CC1)c1ccccc1O,-0.8,1.5,0.9,-1.9,-9.7,5493
COc1cc(CN2C[C@@H](CO)O[C@@H](n3cnc4c(N5CCCC5)ncnc43)C2)cc(OC)c1OC,0.1,x,0.7,-0.7,0.9,2840
COCc1c(C(=O)OC)nnn1-c1ccccc1,u,-4.6,-0.1,-1.8,1.7,22960*
O=C(Nc1ccc(F)c(Cl)c1)Nc1nnc([C@@H]2O[C@H](CO)[C@@H](O)[C@H]2O)s1,-0.2,x,-0.3,-1.7,3.8,3805
COc1ccc(-c2noc(-c3ccccc3C(=O)Nc3cccnc3)n2)cc1,-0.9,7.4,i,-4.0,4.9,3868
COc1cccc(C(=O)N(CN2CCCC2=O)c2cc(C)on2)c1,u,0.4,i,1.1,-0.7,22265*
C[C@H](c1ccccc1)N1C[C@@H](COCc2ccccc2)Oc2cc(N3CC[C@@H](N(C)C)C3)ccc2S1(=O)=O,-0.1,x,x,-4.2,-5.9,5860
CCCCn1c(O)c(C(CC)=NCc2cc(OC)cc(OC)c2)c(=O)[nH]c1=O,0.5,0.4,-1.7,-2.4,1.1,22230*
COc1ccc(N2C(=O)C3C4C=CC(C5CC45)C3C2=O)c([N+](=O)[O-])c1 (stereo not given),0.0,8.6,16.7*,10.8,-12.1,3223
Cc1ccc(-c2noc(CNc3ccccc3)n2)cc1,u,-5.9,-6.0,-2.7,-0.7,21856*
SMILES,BoNT-A LC inh2,BJeLR viability,Vc quorum ag,Anthrax LF inh2,BoNT-F LC inh,Autofluor counter
CN1CCN(CCCNC(=O)C2CC(=O)N(C3CCCCC3)C2)CC1 (stereo not given),-0.4,0.5,i,-4.9,0.4,2880
CCN(CC)C(=O)C1CCCN(C/C=C/c2ccccc2)C1 (stereo not given),-5.8,-0.2,i,-2.2,-6.3,25287*
COCC(=O)N(C)C[C@H]1Oc2cc(C#Cc3cccnc3)ccc2S(=O)(=O)N([C@H](C)CO)C[C@H]1C,-0.2,x,-0.5,3.2,-4.3,3728
CC(C)Nc1nnc(SCC(=O)Nc2sccc2C#N)s1,-0.6,x,i,-4.2,-10.1,3688
CC1=CC(C)(C)N2C(=O)C3(SCC(=O)N3c3ccc(O)cc3)c3cc(C)cc1c32 (stereo not given),3.2,-17.1,11.1,-4.1,3.3,20630*
O=C(Cn1cc([N+](=O)[O-])cn1)N1N=C(C(F)F)CC1(O)C(F)F (stereo not given),2.1,-2.7,i,0.0,4.1,22225*
COc1ccc(C(C)(NC(C)=O)c2nc(-c3ccccc3OC)cs2)cc1 (stereo not given),-0.2,x,-0.6,-5.7,-5.0,3775
Cc1nn(CCOc2ccccc2)c(=O)n1-c1cccc(F)c1,7.2,3.7,-2.3,-21.0,8.2,16398*
COc1ccc(C(CNC(=O)c2ccc(Cl)c(S(=O)(=O)N3CCCC3)c2)N2CCCC2)cc1 (stereo not given),-9.6,x,-0.5,-1.8,25.5,30581*
Nc1nc(Br)c2c(F)cccc2c1-c1ccc(F)cc1,2.9,-4.4,i,0.3,1.8,22286*
Cc1cc(Nc2ccc(Cl)cc2)nc(N)n1,1.2,-0.3,-2.0,-3.6,0.4,21661*
Cc1ccc(CNC(=O)Cc2ccc(-c3ccccc3)cc2)cc1,-4.2,-4.9,i,-2.7,-5.3,25102*
CCCCCCSc1nsc(NC(C)=O)n1,0.4,-3.3,x,-2.2,9.2,2395
Cc1cc2nc(-c3ccccn3)c(-c3ccccn3)nc2cc1C,2.1,16.7,-0.3,-1.0,10.8,3456
Cc1nc2sccn2c(=O)c1S(=O)(=O)N1CCN(c2ccccc2F)CC1,0.3,x,-0.2,-3.6,5.3,5527
COc1ccc(Nc2nc(C(=O)NCCCN3CCOCC3)cs2)cc1,-1.1,11.3,4.2,0.4,-3.0,16850*
CCN(CC)S(=O)(=O)c1cccc(C(=O)Nc2cccnc2)c1,u,-10.1,-0.7,-8.0,2.8,22467*
COc1ccc2c(c1)CC1(CN2C)C(=O)NC(=O)N(CCc2ccccc2)C1=O (stereo not given),-0.8,-2.3,-0.3,-5.6,-11.6,5237
O=C(Cn1c(-c2ccccc2)noc1=O)Nc1ccc(N2CCCCCC2)cc1,-5.3,-2.3,-0.3,-5.0,-11.6,25078*
CCOc1cccc(-c2cnc3cccnn23)c1,0.1,x,-0.4,-6.0,1.4,2886
O=C(COC(=O)CC12CC3CC(CC(C3)C1)C2)Nc1ncc(Cl)cc1Cl,-3.4,10.1,-2.2,-2.4,-6.2,24856*
Cc1cc2nc(C3CCCCC3)c(Cc3cccc(Cl)c3)n2c(C)c1Br,-0.5,x,x,-3.9,-8.2,5677
CC[n+]1c(/C=C/C=C/c2ccc(N(C)C)cc2)sc2ccccc21,20.4,13.4,i,-21.7,+,3041
O=S(=O)(NCc1ccccn1)c1ccccc1,0.8,1.7,i,-19.7,-4.1,9058
COc1cc(OC)cc(C2=Cc3ccc(OC)cc3C(CC(C)=O)N2c2ccc(-c3cccs3)cc2)c1 (stereo not given),6.8,x,x,0.3,5.7,4944
O=C(c1ccccc1C(=O)N1CCN(c2ccccc2)CC1)N1CCN(c2ccccc2)CC1,1.5,1.6,0.7,-0.3,-6.7,8242
CCOc1ccc(-c2nnn(CCC(=O)O)n2)cc1OC,1.0,4.4,-12.5,-1.7,1.2,21762*
